# Source: ChEMBL document CHEMBL1157539, “Thousands of chemical starting points for antimalarial lead identification” (Nature, 2010)
# Key:
# Format in all cases: functional
# Plasmodium falciparum [1] = assay: GSK_TCMDC: Inhibition of Plasmodium falciparum 3D7 in whole red blood cells, using parasite LDH activity as an index of growth. Test compounds present at 2uM
# Plasmodium falciparum [2] = assay: GSK_TCMDC: Inhibition of Plasmodium falciparum Dd2 in whole red blood cells, using parasite LDH activity as an index of growth. Test compounds present at 2uM
# HepG2 = assay: GSK_TCMDC: Percent inhibition of human HepG2 cell line. Test compounds present at 10uM.
SMILES,Inhibition (Plasmodium falciparum [1]) [%],Inhibition (Plasmodium falciparum [2]) [%],Inhibition (HepG2) [%]
CCOC(=O)C(C)(C)Oc1ccc(CN(Cc2ccc(CC(C)C)cc2)C(=O)Nc2ccc(F)cc2F)c(OC)c1,97,96,5
N=C(N)NC(=O)Nc1cc(Br)c(Br)c(Br)c1,100,89,0
O=C(/C=C/c1ccc(Cl)c(Cl)c1)NCCCCCN1CCC(NC(=O)Nc2ccccc2F)CC1,95,25,14
